Measured values from article PMC7862700, “An all-to-all approach to the identification of sequence-specific readers for epigenetic DNA modifications on cytosine”.

Key:
Assay in all cases: DAPPL (digital affinity profiling via proximity ligation, sequencing); 10 mM Tris-HCl pH 7.5, 50 mM NaCl, 1 mM DTT, 4% glycerol, room temperature, 30 min; GST-TFs on glutathione beads, 16-mer random dsDNA library, 0.1% formaldehyde crosslink after washing; high values mean tight binding
Settings in all cases: protein: recombinant; tags: N-terminal GST; dsDNA, one strand shown
[1] = target: T1, FLI1 (Homo sapiens, UniProt Q01543 1-452)
T1 sequence: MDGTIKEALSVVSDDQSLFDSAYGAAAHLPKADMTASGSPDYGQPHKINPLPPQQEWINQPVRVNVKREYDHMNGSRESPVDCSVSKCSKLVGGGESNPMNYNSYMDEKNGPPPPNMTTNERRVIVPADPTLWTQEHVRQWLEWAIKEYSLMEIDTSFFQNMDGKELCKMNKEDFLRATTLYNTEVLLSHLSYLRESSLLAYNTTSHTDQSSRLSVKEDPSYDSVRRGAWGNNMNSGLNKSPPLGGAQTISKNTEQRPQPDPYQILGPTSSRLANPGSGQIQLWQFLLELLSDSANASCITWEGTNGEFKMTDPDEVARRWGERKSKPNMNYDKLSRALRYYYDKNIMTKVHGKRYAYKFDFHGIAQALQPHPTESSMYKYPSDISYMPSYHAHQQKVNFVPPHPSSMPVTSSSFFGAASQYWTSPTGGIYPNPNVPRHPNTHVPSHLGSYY
Outline: (§1)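 Beads coated with glutathione captured GST-fused human transcription factors that had been expressed in yeast, and the factors were then given DNA barcodes and pooled with a tag-only sample. The pools were incubated with 200 nmole of a random double-stranded 16-mer DNA library in Tris/NaCl/DTT/glycerol buffer for 30 min at room temperature, washed, crosslinked with 0.1% formaldehyde and proximity-ligated with BsaI/T4 ligase at 37 °C for 1 h. PCR amplification and Illumina NextSeq500 sequencing came last. Binding signal is each hexamer's read frequency for a factor divided by its frequency for the tag-only sample.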

[2] = target: SPI1 (Homo sapiens, UniProt P17947 1-270)
Outline: as §1

[3] = target: T2, ELK3 (Homo sapiens, UniProt P41970 1-407)
T2 sequence: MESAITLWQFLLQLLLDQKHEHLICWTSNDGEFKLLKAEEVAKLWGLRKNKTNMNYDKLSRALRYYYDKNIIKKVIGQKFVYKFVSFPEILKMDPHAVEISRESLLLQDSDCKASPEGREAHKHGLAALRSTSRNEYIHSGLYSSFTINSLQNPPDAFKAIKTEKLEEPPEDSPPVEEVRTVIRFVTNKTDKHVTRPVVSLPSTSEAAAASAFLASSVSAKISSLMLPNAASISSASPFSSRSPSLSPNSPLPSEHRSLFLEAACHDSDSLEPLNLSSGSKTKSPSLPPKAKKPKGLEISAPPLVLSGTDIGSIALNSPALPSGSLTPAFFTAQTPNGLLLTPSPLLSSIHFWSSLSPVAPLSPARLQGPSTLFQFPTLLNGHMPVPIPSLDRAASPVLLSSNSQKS
Outline: as §1

[4] = target: T3, ELF5 (Homo sapiens, UniProt Q9UKW6-2 1-255)
T3 sequence: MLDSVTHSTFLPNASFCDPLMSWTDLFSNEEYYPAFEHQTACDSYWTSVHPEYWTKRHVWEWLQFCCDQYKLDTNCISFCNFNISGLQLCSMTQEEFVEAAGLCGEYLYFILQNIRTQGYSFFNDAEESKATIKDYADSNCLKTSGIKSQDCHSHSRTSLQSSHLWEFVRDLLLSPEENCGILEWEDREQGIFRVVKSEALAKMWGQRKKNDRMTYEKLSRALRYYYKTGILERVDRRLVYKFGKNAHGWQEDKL
Outline: as §1

[5] = target: CRX (Homo sapiens, UniProt O43186 1-299)
CRX, sequence (O43186 whole entry): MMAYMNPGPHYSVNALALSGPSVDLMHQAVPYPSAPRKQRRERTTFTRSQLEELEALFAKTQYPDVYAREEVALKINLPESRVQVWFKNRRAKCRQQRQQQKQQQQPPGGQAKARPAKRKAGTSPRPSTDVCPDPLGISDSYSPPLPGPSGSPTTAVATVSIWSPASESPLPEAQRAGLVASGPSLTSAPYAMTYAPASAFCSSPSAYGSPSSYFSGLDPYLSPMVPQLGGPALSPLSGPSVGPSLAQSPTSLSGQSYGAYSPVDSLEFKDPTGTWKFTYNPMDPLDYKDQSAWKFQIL
Outline: as §1

Row | Sequence | binding signal [1] | binding signal [2] | binding signal [3] | binding signal [4] | binding signal [5]
1 | CCCCCC | 1.03 fold enrichment (6-mer frequency, TF over GST control) | 1.07 fold enrichment (6-mer frequency, TF over GST control) | 1.12 fold enrichment (6-mer frequency, TF over GST control) | 1.09 fold enrichment (6-mer frequency, TF over GST control) | –
2 | ACACGC | 1.15 fold enrichment (6-mer frequency, TF over GST control) | – | 1.12 fold enrichment (6-mer frequency, TF over GST control) | 1.02 fold enrichment (6-mer frequency, TF over GST control) | –
3 | CTGGGC | 1.15 fold enrichment (6-mer frequency, TF over GST control) | 1.05 fold enrichment (6-mer frequency, TF over GST control) | 1.02 fold enrichment (6-mer frequency, TF over GST control) | – | –
4 | TCATGT | 1.14 fold enrichment (6-mer frequency, TF over GST control) | 1.15 fold enrichment (6-mer frequency, TF over GST control) | – | 1.01 fold enrichment (6-mer frequency, TF over GST control) | –
5 | AAGGGC | 1.06 fold enrichment (6-mer frequency, TF over GST control) | – | 1.18 fold enrichment (6-mer frequency, TF over GST control) | 1.04 fold enrichment (6-mer frequency, TF over GST control) | –
6 | ACCATT | 1.22 fold enrichment (6-mer frequency, TF over GST control) | 1.16 fold enrichment (6-mer frequency, TF over GST control) | 1.28 fold enrichment (6-mer frequency, TF over GST control) | 1.15 fold enrichment (6-mer frequency, TF over GST control) | –
7 | CATGTT | 1.05 fold enrichment (6-mer frequency, TF over GST control) | 1.04 fold enrichment (6-mer frequency, TF over GST control) | – | – | –
8 | ACAGCA | 1.01 fold enrichment (6-mer frequency, TF over GST control) | – | 1.02 fold enrichment (6-mer frequency, TF over GST control) | – | –
9 | CACGCA | 1.11 fold enrichment (6-mer frequency, TF over GST control) | – | 1.14 fold enrichment (6-mer frequency, TF over GST control) | – | –
10 | TGGGGT | 1.02 fold enrichment (6-mer frequency, TF over GST control) | 1.04 fold enrichment (6-mer frequency, TF over GST control) | 1.17 fold enrichment (6-mer frequency, TF over GST control) | 1.01 fold enrichment (6-mer frequency, TF over GST control) | –
11 | CAAGTT | 1.11 fold enrichment (6-mer frequency, TF over GST control) | – | 1.03 fold enrichment (6-mer frequency, TF over GST control) | 1.03 fold enrichment (6-mer frequency, TF over GST control) | –
12 | CCCTGA | 1 fold enrichment (6-mer frequency, TF over GST control) | 1.03 fold enrichment (6-mer frequency, TF over GST control) | 1.12 fold enrichment (6-mer frequency, TF over GST control) | 1.06 fold enrichment (6-mer frequency, TF over GST control) | 1.03 fold enrichment (6-mer frequency, TF over GST control)
13 | CGTAGC | 1.13 fold enrichment (6-mer frequency, TF over GST control) | 1.04 fold enrichment (6-mer frequency, TF over GST control) | – | 1.05 fold enrichment (6-mer frequency, TF over GST control) | –
14 | TGATAC | 1.13 fold enrichment (6-mer frequency, TF over GST control) | 1.19 fold enrichment (6-mer frequency, TF over GST control) | 1.08 fold enrichment (6-mer frequency, TF over GST control) | 1.1 fold enrichment (6-mer frequency, TF over GST control) | 1.1 fold enrichment (6-mer frequency, TF over GST control)
15 | TGCCCA | 1.21 fold enrichment (6-mer frequency, TF over GST control) | 1.09 fold enrichment (6-mer frequency, TF over GST control) | – | 1.01 fold enrichment (6-mer frequency, TF over GST control) | –
16 | ACCAAA | 1.01 fold enrichment (6-mer frequency, TF over GST control) | 1.06 fold enrichment (6-mer frequency, TF over GST control) | – | – | –
17 | GCCTGC | 1.03 fold enrichment (6-mer frequency, TF over GST control) | 1.06 fold enrichment (6-mer frequency, TF over GST control) | 1.08 fold enrichment (6-mer frequency, TF over GST control) | 1.09 fold enrichment (6-mer frequency, TF over GST control) | –

Row | Sequence | binding signal [1] | binding signal [2] | binding signal [3] | binding signal [4] | binding signal [5]
18 | TGTGCG | 1.03 fold enrichment (6-mer frequency, TF over GST control) | – | 1.01 fold enrichment (6-mer frequency, TF over GST control) | 1.07 fold enrichment (6-mer frequency, TF over GST control) | –
19 | CGATGC | 1.13 fold enrichment (6-mer frequency, TF over GST control) | 1.12 fold enrichment (6-mer frequency, TF over GST control) | – | – | –
20 | ATGCCA | 1.01 fold enrichment (6-mer frequency, TF over GST control) | – | – | 1.01 fold enrichment (6-mer frequency, TF over GST control) | –
21 | GGTATC | 1.11 fold enrichment (6-mer frequency, TF over GST control) | 1.02 fold enrichment (6-mer frequency, TF over GST control) | – | – | –
22 | GCTATC | 1.07 fold enrichment (6-mer frequency, TF over GST control) | 1.12 fold enrichment (6-mer frequency, TF over GST control) | 1.12 fold enrichment (6-mer frequency, TF over GST control) | 1.04 fold enrichment (6-mer frequency, TF over GST control) | –
23 | GTTGAC | 1.11 fold enrichment (6-mer frequency, TF over GST control) | 1.15 fold enrichment (6-mer frequency, TF over GST control) | 1.2 fold enrichment (6-mer frequency, TF over GST control) | 1.07 fold enrichment (6-mer frequency, TF over GST control) | –
24 | AGCGCC | 1.01 fold enrichment (6-mer frequency, TF over GST control) | – | 1.02 fold enrichment (6-mer frequency, TF over GST control) | – | –
25 | TGGCCG | 1.11 fold enrichment (6-mer frequency, TF over GST control) | 1.14 fold enrichment (6-mer frequency, TF over GST control) | 1.14 fold enrichment (6-mer frequency, TF over GST control) | – | –
26 | GCCCAA | 1.04 fold enrichment (6-mer frequency, TF over GST control) | 1.01 fold enrichment (6-mer frequency, TF over GST control) | – | – | –
27 | GTTGTT | 1.17 fold enrichment (6-mer frequency, TF over GST control) | 1.09 fold enrichment (6-mer frequency, TF over GST control) | 1.1 fold enrichment (6-mer frequency, TF over GST control) | 1.19 fold enrichment (6-mer frequency, TF over GST control) | –
28 | GCCTGA | 1.05 fold enrichment (6-mer frequency, TF over GST control) | 1.05 fold enrichment (6-mer frequency, TF over GST control) | – | 1.05 fold enrichment (6-mer frequency, TF over GST control) | –
29 | ATGCAG | 1.09 fold enrichment (6-mer frequency, TF over GST control) | 1.06 fold enrichment (6-mer frequency, TF over GST control) | – | 1.06 fold enrichment (6-mer frequency, TF over GST control) | –
30 | GTACCC | 1.08 fold enrichment (6-mer frequency, TF over GST control) | 1.16 fold enrichment (6-mer frequency, TF over GST control) | 1.12 fold enrichment (6-mer frequency, TF over GST control) | 1.01 fold enrichment (6-mer frequency, TF over GST control) | –
31 | GTAGCT | 1.15 fold enrichment (6-mer frequency, TF over GST control) | 1.09 fold enrichment (6-mer frequency, TF over GST control) | 1.07 fold enrichment (6-mer frequency, TF over GST control) | 1.07 fold enrichment (6-mer frequency, TF over GST control) | 1.02 fold enrichment (6-mer frequency, TF over GST control)
32 | CATGCA | 1.1 fold enrichment (6-mer frequency, TF over GST control) | 1.02 fold enrichment (6-mer frequency, TF over GST control) | 1.02 fold enrichment (6-mer frequency, TF over GST control) | 1.01 fold enrichment (6-mer frequency, TF over GST control) | –
33 | TATGTC | 1.05 fold enrichment (6-mer frequency, TF over GST control) | 1.06 fold enrichment (6-mer frequency, TF over GST control) | 1.14 fold enrichment (6-mer frequency, TF over GST control) | 1.05 fold enrichment (6-mer frequency, TF over GST control) | –
